Results from PubChem BioAssay AID743025 (Vanderbilt Specialized Chemistry Center, 2013).
Activity calls are given as the source filed them.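 How the source made its calls: active means IC50 below 10 µM at human M5 in a calcium flux test, acting as a negative modulator; inactive means the rest.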

What follows are compounds tested against Muscarinic acetylcholine receptor M5 (Homo sapiens) (UniProt P08912) (assay: M5 muscarinic receptor negative allosteric modulators, cell-based, single concentration, human M5 (AID 743025)). Settings: CHO-K1 hM5, ACh EC80 calcium flux, Fluo-4; at 10 µM; active compounds read low.
Muscarinic acetylcholine receptor M5 (Homo sapiens), sequence (P08912 whole entry, looked up): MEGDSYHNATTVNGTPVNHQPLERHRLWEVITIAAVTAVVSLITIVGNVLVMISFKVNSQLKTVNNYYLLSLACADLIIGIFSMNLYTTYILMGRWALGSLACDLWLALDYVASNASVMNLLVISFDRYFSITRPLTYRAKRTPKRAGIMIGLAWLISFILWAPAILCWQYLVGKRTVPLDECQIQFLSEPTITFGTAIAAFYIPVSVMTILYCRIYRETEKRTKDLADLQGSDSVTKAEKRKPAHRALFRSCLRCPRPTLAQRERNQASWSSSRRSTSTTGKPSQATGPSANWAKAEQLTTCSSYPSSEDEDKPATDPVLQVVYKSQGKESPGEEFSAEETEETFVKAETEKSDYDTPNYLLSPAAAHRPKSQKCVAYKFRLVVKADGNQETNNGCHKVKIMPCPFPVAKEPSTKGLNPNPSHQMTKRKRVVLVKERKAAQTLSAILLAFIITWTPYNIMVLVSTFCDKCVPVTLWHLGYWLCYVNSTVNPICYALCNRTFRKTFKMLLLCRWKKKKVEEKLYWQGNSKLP

Structure (SMILES)	activity remaining
O=C(c1ccc(C(F)(F)F)cc1)N1CCN2C(=O)c3ccccc3C12c1ccc(F)cc1 (stereo unspecified)	70.2% (inactive)
O=C(c1ccc(F)c(F)c1)N1CCCN2C(=O)c3ccccc3C12c1ccc(Cl)cc1 (stereo unspecified)	80.4% (inactive)
Cc1ccc(C(=O)N2CCN3C(=O)c4ccccc4C23c2ccc(F)cc2)cc1 (stereo unspecified)	67.9% (inactive)
N#CC1(c2ccccc2)CCCN1C(=O)c1ccccc1 (stereo unspecified)	84.8% (inactive)
O=C(c1ccccc1C(F)(F)F)N1CCN2C(=O)c3ccccc3C12c1ccccc1 (stereo unspecified)	82.4% (inactive)
Cc1ccc(C23NCCN2C(=O)c2ccccc23)cc1 (stereo unspecified)	77.4% (inactive)
O=C(c1ccc(OC(F)(F)F)cc1)N1CCN2C(=O)c3ccccc3C12c1ccc(Cl)cc1 (stereo unspecified)	1.2% (active)
O=C(c1ccccc1)N1CCN2C(=O)c3ccccc3C12c1ccccc1 (stereo unspecified)	74.8% (inactive)
C[C@H]1CN(Cc2ccccc2)[C@]2(c3ccc(Cl)cc3)c3ccccc3C(=O)N12	73.1% (inactive)
O=C(c1ccc(F)cc1F)N1CCN2C(=O)c3ccccc3C12c1ccccc1 (stereo unspecified)	69% (inactive)
COc1ccc(C23c4ccccc4C(=O)N2CCN3C(=O)c2ccccc2C)cc1 (stereo unspecified)	49.9% (active)
Cc1ccc(C23c4ccccc4C(=O)N2CCN3C(=O)c2ccc(C(F)(F)F)cc2)cc1 (stereo unspecified)	28.6% (active)
O=C(c1ccncc1)N1CCN2C(=O)c3ccccc3C12c1ccccc1 (stereo unspecified)	98.6% (inactive)
O=C(c1ccc(F)c(F)c1)N1CCN2C(=O)c3ccccc3C12c1ccc(O)cc1 (stereo unspecified)	65.9% (inactive)
O=C(c1ccc(OC(F)F)cc1)N1CCN2C(=O)c3ccccc3C12c1ccc(Cl)cc1 (stereo unspecified)	13.3% (active)
O=C(c1ccc(F)cc1)N1CCN2C(=O)c3ccccc3C12c1ccc(F)cc1 (stereo unspecified)	69.7% (inactive)
Cc1ccc(C23c4ccccc4C(=O)N2CCN3C(=O)c2cccc(C(F)(F)F)c2)cc1 (stereo unspecified)	28.8% (active)
O=C(c1cccc(F)c1)N1CCN2C(=O)c3ccccc3C12c1ccccc1 (stereo unspecified)	86% (inactive)

Structure (SMILES)	activity remaining
O=C(c1cccc(C(F)(F)F)c1)N1CCN2C(=O)c3ccccc3C12c1ccc(Cl)cc1 (stereo unspecified)	1.89% (active)
Cc1ccc(C(=O)N2CCN3C(=O)c4ccccc4C23c2ccc(Cl)cc2)cc1 (stereo unspecified)	17.9% (active)
CCCN1C(=O)c2ccccc2C1c1ccccc1 (stereo unspecified)	86.1% (inactive)
Cc1ccc(C(=O)N2CCN3C(=O)c4ccccc4C23c2ccccc2)cc1 (stereo unspecified)	70.2% (inactive)
O=C(c1ccc(C(F)(F)F)cc1)N1CCCN2C(=O)c3ccccc3C12c1ccc(Cl)cc1 (stereo unspecified)	75.7% (inactive)
O=C(c1ccccc1)N1CCN(C(=O)c2ccccc2)C1c1ccccc1	85.3% (inactive)
COc1ccc(C23c4ccccc4C(=O)N2CCN3C(=O)c2ccc(F)cc2)cc1 (stereo unspecified)	62.4% (inactive)
CN(C(=O)c1ccccc1)C(c1ccccc1)c1ccccc1	84.3% (inactive)
O=C(c1ccc(F)c(F)c1)N1CCN2C(=O)c3ncccc3C12c1ccccc1 (stereo unspecified)	66.4% (inactive)
O=C(c1ccc(F)cc1)N1CCN2C(=O)c3ncccc3C12c1ccccc1 (stereo unspecified)	65.2% (inactive)
O=C(Nc1ccc(F)cc1F)N1CCN2C(=O)c3ccccc3C12c1ccc(Cl)cc1 (stereo unspecified)	77.2% (inactive)
CC(C)(C)C(=O)N1CCN2C(=O)c3ccccc3C21c1ccccc1 (stereo unspecified)	83.6% (inactive)
CN(C)c1ccc(C(=O)N2CCN3C(=O)c4ccccc4C23c2ccccc2)cc1 (stereo unspecified)	88% (inactive)
O=C(c1ccc(F)cc1)N1CCCN2C(=O)c3ccccc3C12c1ccc(Cl)cc1 (stereo unspecified)	76% (inactive)
O=C(c1ccc(C(F)(F)F)cc1)N1CCN2C(=O)c3ccccc3C12c1ccc(Cl)cc1 (stereo unspecified)	2.04% (active)
O=C1c2ccccc2C2(c3ccc(F)cc3)NCCN12 (stereo unspecified)	77.6% (inactive)
O=C(c1ccc2c(c1)OCO2)N1CCN2C(=O)c3ccccc3C12c1ccc(Cl)cc1 (stereo unspecified)	8.65% (active)
O=C(c1cccs1)N1CCN2C(=O)c3ccccc3C12c1ccccc1 (stereo unspecified)	79.5% (inactive)
